Measurements: PubChem BioAssay (NCATS)
“And” between values parts separate entries of the source, which are not always exact repeats. Equal entries are not always repeated. Records with an inconclusive call do not appear. The source made the active and inactive calls. The call rests on the fitted dose curve; in most records, active means well fitted curve in the direction sought with a large enough effect; inconclusive means small, poorly fitted or top-dose-only effect, or another doubt; inactive means no such curve, though single readings can be large; an effect the other way counts as inactive or inconclusive.

What was measured:
[1] = Quantitative highthroughput screen to assess conditional lethalithy of NOMO1 cells grown in RPMI1640 with untreated serum (RPMI+s) (AID 1963876); conditions: NOMO1 AML cells in RPMI+serum, CellTiter-Glo viability, 48 h; series mostly up to 45.8 µM; further: nearly all actives have a fitted effect of over 35% in size; further: potency means the concentration at half of the fitted maximal effect;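 on viability: 100% = DMSO wells and 0% = empty wells without cells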
Summary of the method: (§1)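 Each medium arm—HPLM with 10% dialyzed FBS, or RPMI1640 with 5 mM glucose and 10% untreated or dialyzed FBS—was screened against an 11-point, 3-fold compound titration for 48 h at 37 °C, with CellTiter-Glo luminescence as endpoint.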

[2] = Quantitative highthroughput screen to assess conditional lethalithy of NOMO1 cells grown in Human Plasma-Like Medium with dialyzed fetal bovine serum (HPLM+ds) (AID 1963878); conditions: NOMO1 AML cells in HPLM+ds, CellTiter-Glo viability, 48 h; series mostly up to 45.8 µM; further: nearly all actives have a fitted effect of over 35% in size; further: potency means the concentration at half of the fitted maximal effect;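 on viability: 100% = DMSO wells and 0% = empty wells on each plate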
Summary of the method: as §1

[3] = Quantitative highthroughput screen to assess conditional lethalithy of P12 Ichikawa cells grown in Human Plasma-Like Medium with dialyzed fetal bovine serum (HPLM+ds) (AID 1963879); conditions: ATP luminescence, 48 h; Potency: viability; series mostly up to 45.8 µM; further: nearly all actives have a fitted effect of over 35% in size; further: potency means the concentration at half of the fitted maximal effect
Summary of the method: as §1

[4] = Quantitative highthroughput screen to assess conditional lethalithy of P12 Ichikawa cells grown in RPMI1640 with dialyzed fetal bovine serum (RPMI+ds) (AID 1963880); conditions: ATP luminescence, 48 h; Potency: P12-Ichikawa viability; series mostly up to 45.8 µM; further: nearly all actives have a fitted effect of over 35% in size; further: potency means the concentration at half of the fitted maximal effect;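 on viability: 100% = DMSO wells and 0% = empty wells on each plate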
Summary of the method: as §1

[5] = Quantitative highthroughput screen to assess conditional lethalithy of P12 Ichikawa cells grown in RPMI1640 with untreated serum (RPMI+s) (AID 1963881); conditions: ATP luminescence, 48 h; Potency: viability; series mostly up to 45.8 µM; further: nearly all actives have a fitted effect of over 35% in size; further: potency means the concentration at half of the fitted maximal effect;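 on viability: 100% = DMSO wells and 0% = empty wells without cells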
Summary of the method: as §1

[6] = Quantitative highthroughput screen to assess conditional lethalithy of SEM cells grown in RPMI1640 with dialyzed fetal bovine serum (RPMI+ds) (AID 1963884); conditions: SEM B-ALL cells, RPMI+dialyzed FBS, CellTiter-Glo viability, 48 h; series mostly up to 45.8 µM; further: nearly all actives have a fitted effect of over 35% in size; further: potency means the concentration at half of the fitted maximal effect;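 on viability: 100% = DMSO control wells and 0% = empty wells without cells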
Summary of the method: as §1

[7] = Cellular viability qHTS for adrenocortical cancer (ACC) cell line SW-13 (AID 1963989); conditions: SW-13 ACC cells viability, CellTiter-Glo, 48 h; activity (max response): hits give low values; further: nearly all actives have a fitted effect of over 65% in size; further: potency means the concentration at half of the fitted maximal effect;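 on activity (max response): cells grown in serum-free medium with ITS supplement; on the % scale 0 is the no-effect control and ±100 the full control effect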
Summary of the method: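 SW-13 cells in ITS-supplemented serum-free DMEM were plated overnight, then exposed for 48 h at 37C to compound titrations (up to 46 uM final). Viability was read by CellTiter-Glo luminescence; four-parameter logistic fits gave IC50 and efficacy.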

[8] = Cellular viability qHTS for adrenocortical cancer (ACC) cell line NCI-H295R (AID 1963990); conditions: CellTiter-Glo ATP luminescence, 48 h; series mostly up to 46.1 µM;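 further: 0% = DMSO only wells and -100% = full killing with cytotoxic reference compound; nearly all actives have a fitted effect of over 60% in size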
Summary of the method: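 Luminescent ATP read-out (CellTiter-Glo, 20 min RT) after 48 h drug exposure of NCI-H295R cells; a titration up to 46 uM final. Data normalized to doxorubicin (100% inhibition) and DMSO (0%); 4-parameter fit gives IC50, max response.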

[9] = Quantitative highthroughput screen to assess conditional lethalithy of SEM cells grown in Human Plasma-Like Medium with dialyzed fetal bovine serum (HPLM+ds) (AID 1963882); conditions: SEM B-ALL cells in HPLM+ds, CellTiter-Glo viability, 48 h; series mostly up to 45.8 µM; further: nearly all actives have a fitted effect of over 35% in size; further: potency means the concentration at half of the fitted maximal effect
Summary of the method: as §1

[10] = Quantitative highthroughput screen to assess conditional lethalithy of SEM cells grown in RPMI1640 with unreated serum (RPMI+s) (AID 1963883); conditions: SEM B-ALL cells, CellTiter-Glo viability, 48 h; series mostly up to 45.8 µM; further: nearly all actives have a fitted effect of over 35% in size; further: potency means the concentration at half of the fitted maximal effect;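 on viability: 100% = DMSO wells and 0% = empty wells without cells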
Summary of the method: as §1

O=c1n(CCCN2CCN(c3cccc(Cl)c3)CC2)nc2ccccn12
inactive: Potency [1] | Potency [2] | Potency [3] | Potency [4] | Potency [5] | Potency [6] | activity (max response) [7] -1.77% | Potency [8]

C[C@H]1O[C@@H](n2cc(F)c(=O)[nH]c2=O)[C@H](O)[C@H]1O
inactive: Potency [1] | Potency [3] | Potency [4] | Potency [5]

CCOC(=O)O[C@]1(C(=O)OCCl)CC[C@@H]2[C@H]3CCC4=CC(=O)C=C[C@]4(C)[C@@H]3[C@@H](O)C[C@@]21C
inactive: Potency [1] | Potency [3] | Potency [4] | Potency [5] | Potency [9] | Potency [10] | Potency [6]

CC1(C)O[C@H]2C[C@@H]3[C@H]4CCC5=CC(=O)C=C[C@]5(C)[C@@]4(F)[C@@H](O)C[C@]3(C)[C@]2(C(=O)CO)O1
active: Potency [1] 9.35 µM | Potency [3] 1.48 µM | Potency [4] 0.264 µM | Potency [5] 0.743 µM

CO[C@@H](C(=O)N1Cc2[nH]nc(NC(=O)c3ccc(N4CCN(C)CC4)cc3)c2C1)c1ccccc1
active: Potency [1] 0.148 µM | Potency [2] 0.0469 µM | Potency [9] 0.132 µM | Potency [10] 0.0743 µM | Potency [6] 0.0833 µM

COC(=O)[C@@H]1CC2=CC(=O)CC[C@]2(C)[C@@]23O[C@@H]2C[C@@]2(C)[C@H](CC[C@@]24CCC(=O)O4)[C@@H]13
inactive: Potency [1] | Potency [2] | Potency [3] | Potency [4] | Potency [5] | Potency [9] | Potency [10] | Potency [6]

C[C@]12CCC3=C4CCC(=O)C=C4CC[C@@H]3[C@H]1CC[C@@]2(O)CC#N
inactive: Potency [1] | Potency [2] | Potency [3] | Potency [4] | Potency [5] | Potency [9] | Potency [10] | Potency [6]

Cn1cc(-c2cnn3c(N)c(Br)c([C@H]4CCCNC4)nc23)cn1
active: Potency [1] 2.09 µM | Potency [2] 1.32 µM | Potency [3] 2.96 µM | Potency [4] 2.64 µM | Potency [5] 2.64 µM | Potency [10] 2.35 µM | Potency [6] 1.05 µM

COC(=O)[C@H](c1ccccc1Cl)N1CCc2sccc2C1
active: Potency [1] 1.05 µM | Potency [3] 8.33 µM | Potency [4] 11.8 µM | Potency [5] 9.35 µM
inactive: Potency [9] | Potency [10] | Potency [6] | activity (max response) [7] -22.7% | Potency [8]

Cc1ccccc1C(C(=O)NC1CCCC1)N(C(=O)Cn1cnc2ccccc21)c1cccc(F)c1 (configuration not stated)
inactive: Potency [1] | Potency [2] | Potency [3] | Potency [4] | Potency [5] | Potency [9] | Potency [6]

COc1ccc(-c2ccc3c(N4CCOC[C@H]4C)nc(N4CCOC[C@H]4C)nc3n2)cc1CO
active: Potency [1] 18.7 µM | Potency [3] 18.7 µM

CN(C)CCc1c[nH]c2ccc(Cn3cncn3)cc12
active: Potency [1] 1.05 µM | Potency [2] 0.833 µM | Potency [3] 1.18 µM | Potency [4] 0.935 µM | Potency [5] 1.18 µM | Potency [9] 0.372 µM | Potency [10] 0.132 µM | Potency [6] 0.264 µM

CN1[C@@H]2CCC[C@@H]1CC(NC(=O)c1nn(C)c3ccccc13)C2 (some centres not stated)
inactive: Potency [1] | Potency [2] | Potency [3] | Potency [4] | Potency [5] | Potency [9] | Potency [10] | Potency [6]

CC[C@@H]1C(=O)N(C)c2cnc(Nc3ccc(C(=O)NC4CCN(C)CC4)cc3OC)nc2N1C1CCCC1
active: Potency [1] 0.0662 µM | Potency [3] 0.0264 µM | Potency [4] 0.0332 µM | Potency [5] 0.0332 µM | Potency [9] 0.0372 µM | Potency [10] 0.0469 µM | Potency [6] 0.0469 µM | Potency [7] 0.0355 µM

NC(=O)C1CCCc2c1[nH]c1ccc(Cl)cc21 (configuration not stated)
active: Potency [1] 8.33 µM | Potency [2] 5.9 µM | Potency [9] 2.35 µM | Potency [10] 5.26 µM | Potency [6] 4.18 µM
inactive: activity (max response) [7] -13.4% | Potency [8]

O=C(CCc1ccc(O)cc1)c1c(O)cc(O)cc1O[C@@H]1O[C@H](CO)[C@H](O)[C@H](O)[C@H]1O
inactive: Potency [1] | Potency [3] | Potency [4] | Potency [5] | Potency [9] | Potency [10]

CO[C@H]1C=CO[C@@]2(C)Oc3c(C)c(O)c4c(O)c(c(C=NN5CCN(C)CC5)c(O)c4c3C2=O)NC(=O)C(C)=CC=C[C@H](C)[C@H](O)[C@@H](C)[C@@H](O)[C@@H](C)[C@H](OC(C)=O)[C@H]1C
inactive: Potency [1]
active: Potency [4] 2.38 µM | Potency [5] 3.78 µM

CC(C)(C)NC(=O)[C@H]1CC[C@H]2[C@@H]3CC[C@H]4NC(=O)C=C[C@]4(C)[C@H]3CC[C@]12C
inactive: Potency [9] | Potency [10] | Potency [6] | activity (max response) [7] -6.83% and 2.59% | Potency [8]
active: Potency [1] 2.35 µM | Potency [3] 10.5 µM | Potency [5] 11.8 µM
